# Data from PubChem BioAssay (EPA / NIEHS).
# The source made the active and inactive calls. The calls were made as follows: active = hit-call score of the fitted dose curve at least 0.9, where 1 is the maximum; inactive = score below 0.9.
# Assays:
# Settings in all cases: mRNA level, 48 h; actives raise or lower the signal
# [1] = read-out: Transforming Growth Factor (TGFA), TGFA (gene 7039); test: LTEA_HepaRG_TGFA: Life Technologies and Expression Analysis (LTEA) Assay for Transforming Growth Factor (TGFA) using HepaRG (AID 2283532)
# How it was run: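 TGFA transcript quantified by qRT-PCR (Fluidigm arrays) against three housekeeping genes, after 48 hours chemical treatment of HepaRG cells. Top concentration 100 uM with half-log dilutions, 8 points, duplicates, 0.5% DMSO.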
# [2] = read-out: TIMP1, TIMP1 (gene 7076); test: LTEA_HepaRG_TIMP1: Life Technologies and Expression Analysis (LTEA) Assay for TIMP1 using HepaRG (AID 2283534);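 as to outcome: TaqMan qRT-PCR signal normalized to ACTB GAPDH and POLR2A housekeeping genes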
# How it was run: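 We dosed human liver HepaRG cultures for 48 hours with up to 100 uM test chemical and measured TIMP1 expression by qRT-PCR. Activity in either direction is fitted relative to the 0.5% DMSO vehicle.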
# [3] = read-out: Tumor necrosis factor receptor 1 (TNFRSF1A), TNFRSF1A (gene 7132); test: LTEA_HepaRG_TNFRSF1A: Life Technologies and Expression Analysis (LTEA) Assay for Tumor necrosis factor receptor 1 (TNFRSF1A) using HepaRG (AID 2283535)
# How it was run: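 Expression of TNFRSF1A in human HepaRG liver cells was measured by qRT-PCR 48 h after chemical dosing (maximum 100 uM). Bidirectional curve fitting used 0.5% DMSO as baseline.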
# [4] = read-out: Thyroid Hormone Responsive (THRSP), THRSP (gene 7069); test: LTEA_HepaRG_THRSP: Life Technologies and Expression Analysis (LTEA) Assay for Thyroid Hormone Responsive (THRSP) using HepaRG (AID 2283536)
# How it was run: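 THRSP transcript quantified by Fluidigm qRT-PCR against three housekeeping genes after 48 h chemical exposure of HepaRG cells in serum-free induction medium; eight-point half-log series, top 100 uM, 0.5% DMSO vehicle, duplicate wells.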
# [5] = read-out: Cellular tumor antigen p53 (Homo sapiens) (UniProt P04637); test: LTEA_HepaRG_TP53: Life Technologies and Expression Analysis (LTEA) Assay for Tumor Protein P53 (TP53) using HepaRG (AID 2283537)
# How it was run: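 HepaRG, 48 h exposure, top 100 uM, half-log 8-point, 0.5% DMSO vehicle, duplicates. Read: TP53 mRNA by TaqMan qRT-PCR, normalised to ACTB/GAPDH/POLR2A; bidirectional fit vs DMSO.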
# [6] = read-out: UDP glucuronosyltransferase (UGT1A6), UGT1A6 (gene 54578); test: LTEA_HepaRG_UGT1A6: Life Technologies and Expression Analysis (LTEA) Assay for UDP glucuronosyltransferase (UGT1A6) using HepaRG (AID 2283539)
# How it was run: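 Endpoint is UGT1A6 transcript induction or loss in a human liver cell line, quantified by TaqMan qRT-PCR 48 h after dosing. Concentrations ran from 100 uM downward in half-log steps in 0.5% DMSO; activity was fitted in both directions versus vehicle.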
# [7] = read-out: X-box binding protein 1 (XBP1), XBP1 (gene 7494); test: LTEA_HepaRG_XBP1: Life Technologies and Expression Analysis (LTEA) Assay for X-box binding protein 1 (XBP1) using HepaRG (AID 2283540)
# How it was run: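 Human HepaRG monolayers receive test chemical for 48 h across an eight-point half-log series starting at 100 uM. XBP1 mRNA gain or loss is scored against DMSO by qRT-PCR.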
# [8] = read-out: Transforming Growth Factor (TGFB1), TGFB1 (gene 7040); test: LTEA_HepaRG_TGFB1: Life Technologies and Expression Analysis (LTEA) Assay for Transforming Growth Factor (TGFB1) Transporter using HepaRG (AID 2283533)
# How it was run: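 Expression change of TGFB1 in human HepaRG cells is measured after a 48 h chemical exposure, up to 100 uM in 0.5% DMSO vehicle. Curves are fitted in both directions relative to the DMSO baseline.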
# [9] = read-out: UDP glucuronosyltransferase (UGT1A1), UGT1A1 (gene 54658); test: LTEA_HepaRG_UGT1A1: Life Technologies and Expression Analysis (LTEA) Assay for UDP glucuronosyltransferase (UGT1A1) using HepaRG (AID 2283538)
# How it was run: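 UGT1A1 transcript level, measured by qRT-PCR with three housekeeping genes for normalization, after 48 h treatment of human HepaRG cells (0.5% DMSO, duplicates, up to 100 uM, half-log steps, 8 points). Curves fit both directions against DMSO baseline.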
# Sequence of Cellular tumor antigen p53 (Homo sapiens) (P04637 whole entry, looked up): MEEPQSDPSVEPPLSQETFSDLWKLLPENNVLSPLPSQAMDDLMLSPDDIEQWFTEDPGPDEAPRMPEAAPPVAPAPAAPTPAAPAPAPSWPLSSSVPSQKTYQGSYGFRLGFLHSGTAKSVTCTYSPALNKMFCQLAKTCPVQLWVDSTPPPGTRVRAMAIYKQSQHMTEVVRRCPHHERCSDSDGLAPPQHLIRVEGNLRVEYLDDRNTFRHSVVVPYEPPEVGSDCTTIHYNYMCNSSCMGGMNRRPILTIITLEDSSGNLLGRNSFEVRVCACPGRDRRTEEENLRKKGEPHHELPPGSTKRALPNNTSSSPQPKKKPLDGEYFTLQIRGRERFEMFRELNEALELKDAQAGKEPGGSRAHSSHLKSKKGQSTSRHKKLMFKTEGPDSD
compound,measurement,setting,value
O=C(OCCCCCCOC(=O)c1ccccc1)c1ccccc1,outcome,[1],inactive
same,outcome,[2],inactive
same,outcome,[3],inactive
same,outcome,[4],inactive
same,outcome,[5],inactive
same,outcome,[6],inactive
same,outcome,[7],inactive
CCCCOC(=O)CC(CC(=O)OCCCC)(OC(C)=O)C(=O)OCCCC,outcome,[1],inactive
same,outcome,[2],inactive
same,outcome,[3],inactive
same,outcome,[4],inactive
same,outcome,[5],inactive
same,outcome,[6],inactive
same,outcome,[7],inactive
CO[C@H]1/C=C/O[C@@]2(C)Oc3c(C)c(O)c4c(O)c(c(/C=N/N5CCN(C)CC5)c(O)c4c3C2=O)NC(=O)/C(C)=C\C=C\[C@H](C)[C@H](O)[C@@H](C)[C@@H](O)[C@@H](C)[C@H](OC(C)=O)[C@@H]1C,outcome,[1],inactive
same,outcome,[8],inactive
same,outcome,[2],inactive
same,outcome,[3],inactive
same,AC50,[4],12 µM (active)
same,outcome,[5],inactive
same,outcome,[6],inactive
same,outcome,[7],inactive
Cc1cccc2ccccc12,outcome,[1],inactive
same,outcome,[2],inactive
same,outcome,[3],inactive
same,outcome,[4],inactive
same,outcome,[5],inactive
same,outcome,[6],inactive
same,outcome,[7],inactive
CCCCCCCCOC(=O)c1cc(O)c(O)c(O)c1,outcome,[1],inactive
same,outcome,[2],inactive
same,outcome,[3],inactive
same,outcome,[4],inactive
same,outcome,[5],inactive
same,outcome,[9],inactive
same,outcome,[6],inactive
same,outcome,[7],inactive
O=C(O)Cc1cc(I)c(Oc2ccc(O)c(I)c2)c(I)c1,AC50,[1],85.3 µM (active)
same,outcome,[2],inactive
same,outcome,[3],inactive
same,AC50,[4],81.7 µM (active)
same,AC50,[5],79.6 µM (active)
same,AC50,[9],95.7 µM (active)
same,AC50,[6],77.9 µM (active)
same,AC50,[7],75 µM (active)
c1ccc(C[n+]2cccc3ccccc32)cc1,AC50,[1],63 µM (active)
same,outcome,[2],inactive
same,AC50,[3],27.3 µM (active)
same,AC50,[4],50 µM (active)
same,AC50,[5],35.7 µM (active)
same,AC50,[9],26 µM (active)
same,outcome,[6],inactive
same,outcome,[7],inactive
CCN(Cc1cccnc1)C(=O)c1cccc(Cl)c1[C@]1(C)C(=O)N(Cc2ccc(OC)cc2OC)c2ccc(Cl)cc21,AC50,[1],13.6 µM (active)
same,outcome,[2],inactive
same,outcome,[3],inactive
same,AC50,[4],24 µM (active)
same,AC50,[5],11.6 µM (active)
same,AC50,[9],25.2 µM (active)
same,AC50,[6],16.7 µM (active)
same,AC50,[7],24.6 µM (active)
Cc1cn([C@H]2C[C@H](N=[N+]=[N-])[C@@H](CO)O2)c(=O)[nH]c1=O,outcome,[1],inactive
same,outcome,[2],inactive
same,outcome,[3],inactive
same,outcome,[4],inactive
same,outcome,[5],inactive
same,outcome,[6],inactive
same,outcome,[7],inactive
CCCCOC(=O)c1ccc(O)cc1,outcome,[1],inactive
same,outcome,[8],inactive
same,outcome,[2],inactive
same,outcome,[3],inactive
same,outcome,[4],inactive
same,outcome,[5],inactive
same,outcome,[6],inactive
same,outcome,[7],inactive
COc1ccc2cc(S(=O)(=O)N[C@H](CC(=O)N[C@H](Cc3ccc(CN4[C@H](C)CCC[C@@H]4C)cc3)C(=O)N(C)C(C)C)c3ccc4c(c3)OCO4)ccc2c1,AC50,[1],25.3 µM (active)
same,AC50,[8],12.8 µM (active)
same,AC50,[2],30.8 µM (active)
same,AC50,[3],21.2 µM (active)
same,outcome,[4],inactive
same,AC50,[5],24.1 µM (active)
same,AC50,[6],23.2 µM (active)
same,outcome,[7],inactive
O=C(O)Cn1c(=O)n(Cc2ccc(Br)cc2F)c(=O)c2ccc(Cl)cc21,outcome,[1],inactive
same,outcome,[8],inactive
same,outcome,[2],inactive
same,outcome,[3],inactive
same,AC50,[4],10.3 µM (active)
same,outcome,[5],inactive
same,AC50,[9],17.7 µM (active)
same,outcome,[6],inactive
same,outcome,[7],inactive
CCCCCCCC[Si](OCC)(OCC)OCC,outcome,[1],inactive
same,outcome,[2],inactive
same,outcome,[3],inactive
same,outcome,[4],inactive
same,outcome,[5],inactive
same,outcome,[6],inactive
same,outcome,[7],inactive
CCN(CC)C(=O)c1cc(S(=O)(=O)Cc2ccccc2)c(N2CCC(c3ccccc3)CC2)cc1N(CC)CCN(C)C,AC50,[1],27.9 µM (active)
same,outcome,[8],inactive
same,outcome,[2],inactive
same,AC50,[3],30.1 µM (active)
same,AC50,[4],6.01 µM (active)
same,AC50,[5],30.7 µM (active)
same,AC50,[6],30 µM (active)
same,AC50,[7],28.8 µM (active)
CCCCCc1ccc(N)cc1,outcome,[1],inactive
same,outcome,[8],inactive
same,outcome,[2],inactive
same,outcome,[3],inactive
same,outcome,[4],inactive
same,outcome,[5],inactive
same,outcome,[6],inactive
same,outcome,[7],inactive
C[C@]12CC[C@@H]3c4ccc(O)cc4CC[C@H]3[C@@H]1CC[C@H]2O,outcome,[1],inactive
same,AC50,[8],50 µM (active)
same,outcome,[2],inactive
same,outcome,[3],inactive
same,outcome,[4],inactive
same,outcome,[5],inactive
same,outcome,[6],inactive
same,outcome,[7],inactive
O=C(O)c1ccccc1C(=O)OCc1ccccc1,outcome,[1],inactive
same,outcome,[8],inactive
same,outcome,[2],inactive
same,outcome,[3],inactive
same,outcome,[4],inactive
same,outcome,[5],inactive
same,outcome,[6],inactive
same,outcome,[7],inactive
Cc1oc2c(NC(=O)c3c(Cl)cccc3Cl)cccc2c1C(C)(C)O,outcome,[1],inactive
same,AC50,[8],50 µM (active)
same,outcome,[2],inactive
same,outcome,[3],inactive
same,AC50,[4],86.8 µM (active)
same,AC50,[5],82.1 µM (active)
same,AC50,[6],46.9 µM (active)
same,AC50,[7],11.3 µM (active)
O=c1c(-c2ccc(O)cc2)coc2cc(O)cc(O)c12,outcome,[1],inactive
same,outcome,[8],inactive
same,outcome,[2],inactive
same,outcome,[3],inactive
same,outcome,[4],inactive
same,outcome,[5],inactive
same,outcome,[6],inactive
same,outcome,[7],inactive
CN1C(=O)CC[C@H]1c1cccnc1,outcome,[1],inactive
same,outcome,[2],inactive
same,outcome,[3],inactive
same,outcome,[4],inactive
same,outcome,[5],inactive
same,outcome,[9],inactive
same,outcome,[6],inactive
same,outcome,[7],inactive
Clc1ccccc1C(c1ccccc1)(c1ccccc1)n1ccnc1,AC50,[1],23.2 µM (active)
same,outcome,[2],inactive
same,outcome,[3],inactive
same,AC50,[4],29.9 µM (active)
same,AC50,[5],28 µM (active)
same,AC50,[6],15.8 µM (active)
same,outcome,[7],inactive
